According to the supplement of paper PMC11732987, “Enantioselective OTUD7B fragment discovery through chemoproteomics screening and high-throughput optimisation” (Communications Chemistry, 2025):

Assays:
Assay in all cases: log2 ratio of Biotin-Ahx-Ub-VS probe labelling (fragment/DMSO); higher = less target engagement (more negative = stronger competition), active = hit call of the paper (q ≤ 0.05, log2 ratio ≤ -1)
Details in all cases: compound concentration: 200 uM; treatment time: 3 h
USP19 = biological target: T1, USP19 (UniProt O94966)
T1 sequence (whole entry): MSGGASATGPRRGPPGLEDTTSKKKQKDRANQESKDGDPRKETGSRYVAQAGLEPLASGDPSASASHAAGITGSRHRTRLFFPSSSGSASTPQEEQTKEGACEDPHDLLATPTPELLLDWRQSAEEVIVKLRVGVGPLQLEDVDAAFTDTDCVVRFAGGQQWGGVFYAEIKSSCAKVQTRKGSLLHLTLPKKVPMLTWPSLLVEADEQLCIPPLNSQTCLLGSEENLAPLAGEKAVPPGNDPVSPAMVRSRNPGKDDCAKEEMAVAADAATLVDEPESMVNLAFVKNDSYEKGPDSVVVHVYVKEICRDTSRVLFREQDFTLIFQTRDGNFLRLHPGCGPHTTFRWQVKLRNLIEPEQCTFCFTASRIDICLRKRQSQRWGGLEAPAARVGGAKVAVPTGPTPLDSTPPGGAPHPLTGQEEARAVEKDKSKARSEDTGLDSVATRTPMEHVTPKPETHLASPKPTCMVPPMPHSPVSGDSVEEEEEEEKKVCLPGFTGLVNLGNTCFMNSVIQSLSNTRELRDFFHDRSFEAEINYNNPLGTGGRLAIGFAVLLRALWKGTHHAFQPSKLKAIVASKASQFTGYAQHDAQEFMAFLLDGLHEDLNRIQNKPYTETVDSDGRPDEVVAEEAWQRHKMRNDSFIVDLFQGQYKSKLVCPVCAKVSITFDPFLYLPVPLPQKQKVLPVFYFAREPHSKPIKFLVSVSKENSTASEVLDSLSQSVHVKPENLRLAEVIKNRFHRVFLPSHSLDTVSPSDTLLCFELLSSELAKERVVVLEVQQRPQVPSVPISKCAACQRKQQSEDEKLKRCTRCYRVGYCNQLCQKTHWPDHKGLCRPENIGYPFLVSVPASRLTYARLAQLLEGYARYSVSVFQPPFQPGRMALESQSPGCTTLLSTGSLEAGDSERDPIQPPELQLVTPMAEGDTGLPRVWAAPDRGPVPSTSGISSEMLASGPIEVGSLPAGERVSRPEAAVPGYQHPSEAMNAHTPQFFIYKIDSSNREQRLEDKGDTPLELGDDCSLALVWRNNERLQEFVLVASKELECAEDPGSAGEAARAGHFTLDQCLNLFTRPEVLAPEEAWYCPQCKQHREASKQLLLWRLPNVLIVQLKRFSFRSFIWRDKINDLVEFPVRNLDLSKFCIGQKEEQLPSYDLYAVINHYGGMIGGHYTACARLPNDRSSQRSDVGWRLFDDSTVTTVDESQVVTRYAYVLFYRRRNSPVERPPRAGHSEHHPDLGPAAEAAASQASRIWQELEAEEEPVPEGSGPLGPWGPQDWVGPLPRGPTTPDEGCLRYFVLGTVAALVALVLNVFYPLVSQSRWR
Method in brief: (§1)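 Labelled DUBs from HEK293T lysate were NeutrAvidin-enriched, digested with LysC and trypsin, and run by diaPASEF LC-MS/MS. Before that, each 495 µg sample in Tris/CHAPS/IGEPAL buffer with protease inhibitors was treated in triplicate with fragment at 200 µM or vehicle for 3 h, then with Biotin-Ahx-Ub-VS at 0.5 µM final for 1 h. Values are average log2 ratios of fragment over vehicle by unpaired t-test, based on global-median-normalised Spectronaut label-free quantities from proteins with ≥2 unique peptides.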

USP22 = biological target: T2, USP22 (UniProt Q9UPT9)
T2 sequence (whole entry): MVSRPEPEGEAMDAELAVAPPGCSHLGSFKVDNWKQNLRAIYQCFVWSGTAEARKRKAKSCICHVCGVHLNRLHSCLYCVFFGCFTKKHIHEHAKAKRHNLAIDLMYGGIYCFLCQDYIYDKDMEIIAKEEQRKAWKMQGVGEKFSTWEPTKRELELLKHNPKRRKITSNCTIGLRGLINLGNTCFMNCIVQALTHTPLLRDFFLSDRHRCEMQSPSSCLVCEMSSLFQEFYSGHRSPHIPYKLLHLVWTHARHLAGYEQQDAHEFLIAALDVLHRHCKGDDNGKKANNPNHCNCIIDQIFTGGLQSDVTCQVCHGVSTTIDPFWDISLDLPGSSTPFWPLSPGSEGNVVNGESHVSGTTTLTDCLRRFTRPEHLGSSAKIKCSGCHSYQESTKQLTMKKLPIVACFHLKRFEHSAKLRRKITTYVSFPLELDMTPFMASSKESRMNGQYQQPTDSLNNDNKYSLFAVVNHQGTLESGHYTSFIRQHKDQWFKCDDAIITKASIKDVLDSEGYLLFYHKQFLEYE
Method in brief: as §1

USP24 = USP24 (UniProt Q9UPU5)
Sequence of USP24 (Q9UPU5 whole entry): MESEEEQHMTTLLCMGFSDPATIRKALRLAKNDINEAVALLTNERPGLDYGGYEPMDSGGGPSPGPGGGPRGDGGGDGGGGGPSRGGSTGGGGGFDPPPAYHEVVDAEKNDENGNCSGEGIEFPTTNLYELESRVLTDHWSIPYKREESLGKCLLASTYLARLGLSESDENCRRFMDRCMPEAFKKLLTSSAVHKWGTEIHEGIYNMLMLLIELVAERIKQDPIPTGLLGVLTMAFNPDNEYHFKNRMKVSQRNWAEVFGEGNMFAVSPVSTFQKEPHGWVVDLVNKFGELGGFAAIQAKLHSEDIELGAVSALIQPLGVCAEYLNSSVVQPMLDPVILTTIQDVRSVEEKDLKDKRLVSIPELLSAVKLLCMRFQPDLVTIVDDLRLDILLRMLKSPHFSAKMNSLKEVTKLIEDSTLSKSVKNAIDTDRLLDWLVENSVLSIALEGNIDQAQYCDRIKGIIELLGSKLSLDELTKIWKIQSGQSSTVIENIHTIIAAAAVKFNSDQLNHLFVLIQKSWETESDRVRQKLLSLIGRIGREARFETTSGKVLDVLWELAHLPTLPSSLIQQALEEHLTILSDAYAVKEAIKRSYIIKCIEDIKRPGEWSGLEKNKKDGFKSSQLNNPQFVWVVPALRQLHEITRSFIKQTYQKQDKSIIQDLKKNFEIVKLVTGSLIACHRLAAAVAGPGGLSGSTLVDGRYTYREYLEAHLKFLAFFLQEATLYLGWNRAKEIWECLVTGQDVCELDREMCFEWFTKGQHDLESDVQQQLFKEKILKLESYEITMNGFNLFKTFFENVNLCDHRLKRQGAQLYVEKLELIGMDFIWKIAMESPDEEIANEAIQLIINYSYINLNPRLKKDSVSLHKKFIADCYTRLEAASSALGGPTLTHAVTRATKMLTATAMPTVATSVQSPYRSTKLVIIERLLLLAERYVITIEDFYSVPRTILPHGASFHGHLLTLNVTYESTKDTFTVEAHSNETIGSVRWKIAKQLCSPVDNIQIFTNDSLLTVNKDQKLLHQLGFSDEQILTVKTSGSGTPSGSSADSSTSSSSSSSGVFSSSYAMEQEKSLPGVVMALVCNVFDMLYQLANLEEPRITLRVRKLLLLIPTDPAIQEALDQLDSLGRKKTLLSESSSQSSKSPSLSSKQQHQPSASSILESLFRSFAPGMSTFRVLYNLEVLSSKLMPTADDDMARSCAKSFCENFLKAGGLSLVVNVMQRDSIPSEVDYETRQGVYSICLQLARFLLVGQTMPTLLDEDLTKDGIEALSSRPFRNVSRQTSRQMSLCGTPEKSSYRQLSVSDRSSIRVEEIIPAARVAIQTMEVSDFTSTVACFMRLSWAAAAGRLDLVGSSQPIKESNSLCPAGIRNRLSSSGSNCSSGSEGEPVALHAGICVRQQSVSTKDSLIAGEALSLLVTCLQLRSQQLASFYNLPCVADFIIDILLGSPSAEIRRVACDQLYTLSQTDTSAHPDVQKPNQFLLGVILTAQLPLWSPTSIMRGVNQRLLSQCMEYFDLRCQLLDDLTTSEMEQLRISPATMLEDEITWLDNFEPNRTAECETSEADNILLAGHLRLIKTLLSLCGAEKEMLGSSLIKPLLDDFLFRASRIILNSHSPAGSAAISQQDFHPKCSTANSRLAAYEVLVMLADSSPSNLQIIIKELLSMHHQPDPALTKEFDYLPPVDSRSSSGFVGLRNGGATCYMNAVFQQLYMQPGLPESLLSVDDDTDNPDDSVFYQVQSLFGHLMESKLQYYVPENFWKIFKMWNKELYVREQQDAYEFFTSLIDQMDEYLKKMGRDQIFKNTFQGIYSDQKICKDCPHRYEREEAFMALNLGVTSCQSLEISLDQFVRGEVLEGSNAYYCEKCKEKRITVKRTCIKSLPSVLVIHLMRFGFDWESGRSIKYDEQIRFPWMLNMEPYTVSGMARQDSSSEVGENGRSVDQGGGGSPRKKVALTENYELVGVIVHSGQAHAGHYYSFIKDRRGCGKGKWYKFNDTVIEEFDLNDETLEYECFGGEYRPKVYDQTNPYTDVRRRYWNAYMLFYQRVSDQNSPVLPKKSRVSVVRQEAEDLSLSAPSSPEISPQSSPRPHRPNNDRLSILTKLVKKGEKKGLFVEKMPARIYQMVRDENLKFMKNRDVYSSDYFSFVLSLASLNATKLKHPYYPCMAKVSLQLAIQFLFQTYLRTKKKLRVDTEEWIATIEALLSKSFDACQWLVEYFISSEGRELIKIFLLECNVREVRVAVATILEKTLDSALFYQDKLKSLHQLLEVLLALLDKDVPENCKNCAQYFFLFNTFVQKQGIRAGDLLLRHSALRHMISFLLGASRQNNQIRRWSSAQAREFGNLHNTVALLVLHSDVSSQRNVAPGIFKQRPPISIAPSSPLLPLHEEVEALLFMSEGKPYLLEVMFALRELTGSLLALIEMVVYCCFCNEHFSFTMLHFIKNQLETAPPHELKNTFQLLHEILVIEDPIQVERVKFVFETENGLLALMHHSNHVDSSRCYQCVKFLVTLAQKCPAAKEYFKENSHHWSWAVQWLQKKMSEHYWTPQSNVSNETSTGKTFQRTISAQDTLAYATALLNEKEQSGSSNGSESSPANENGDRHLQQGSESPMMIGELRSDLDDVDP
Method in brief: as §1

USP25 = biological target: T3, USP25 (UniProt Q9UHP3)
T3 sequence (whole entry): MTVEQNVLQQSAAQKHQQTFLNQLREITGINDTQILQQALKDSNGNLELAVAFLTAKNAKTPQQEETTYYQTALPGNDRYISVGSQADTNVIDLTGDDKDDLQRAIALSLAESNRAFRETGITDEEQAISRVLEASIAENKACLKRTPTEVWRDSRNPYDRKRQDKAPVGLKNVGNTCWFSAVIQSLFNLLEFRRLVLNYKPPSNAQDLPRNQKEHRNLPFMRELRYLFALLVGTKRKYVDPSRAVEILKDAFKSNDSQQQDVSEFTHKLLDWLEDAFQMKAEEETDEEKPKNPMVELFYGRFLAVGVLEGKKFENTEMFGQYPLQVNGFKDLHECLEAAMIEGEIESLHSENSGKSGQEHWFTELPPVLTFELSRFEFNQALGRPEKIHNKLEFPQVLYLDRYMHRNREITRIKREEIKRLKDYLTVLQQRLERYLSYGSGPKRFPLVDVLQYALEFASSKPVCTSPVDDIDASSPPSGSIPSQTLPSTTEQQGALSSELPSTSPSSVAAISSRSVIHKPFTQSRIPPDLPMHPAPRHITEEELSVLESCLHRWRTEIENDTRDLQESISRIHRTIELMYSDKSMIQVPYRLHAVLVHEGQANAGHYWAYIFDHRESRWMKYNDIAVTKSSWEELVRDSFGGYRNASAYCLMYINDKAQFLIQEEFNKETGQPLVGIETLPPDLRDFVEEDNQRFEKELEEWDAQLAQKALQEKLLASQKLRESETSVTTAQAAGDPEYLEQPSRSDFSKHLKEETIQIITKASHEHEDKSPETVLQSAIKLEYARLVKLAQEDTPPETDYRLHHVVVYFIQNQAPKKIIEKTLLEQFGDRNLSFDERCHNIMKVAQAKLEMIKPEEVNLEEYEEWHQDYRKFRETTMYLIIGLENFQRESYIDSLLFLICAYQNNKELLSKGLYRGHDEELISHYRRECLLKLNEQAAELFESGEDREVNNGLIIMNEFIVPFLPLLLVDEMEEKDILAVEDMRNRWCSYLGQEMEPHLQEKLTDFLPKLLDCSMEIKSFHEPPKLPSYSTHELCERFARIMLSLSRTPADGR
Method in brief: as §1

USP28 = biological target: T4, USP28 (UniProt Q96RU2)
T4 sequence (whole entry): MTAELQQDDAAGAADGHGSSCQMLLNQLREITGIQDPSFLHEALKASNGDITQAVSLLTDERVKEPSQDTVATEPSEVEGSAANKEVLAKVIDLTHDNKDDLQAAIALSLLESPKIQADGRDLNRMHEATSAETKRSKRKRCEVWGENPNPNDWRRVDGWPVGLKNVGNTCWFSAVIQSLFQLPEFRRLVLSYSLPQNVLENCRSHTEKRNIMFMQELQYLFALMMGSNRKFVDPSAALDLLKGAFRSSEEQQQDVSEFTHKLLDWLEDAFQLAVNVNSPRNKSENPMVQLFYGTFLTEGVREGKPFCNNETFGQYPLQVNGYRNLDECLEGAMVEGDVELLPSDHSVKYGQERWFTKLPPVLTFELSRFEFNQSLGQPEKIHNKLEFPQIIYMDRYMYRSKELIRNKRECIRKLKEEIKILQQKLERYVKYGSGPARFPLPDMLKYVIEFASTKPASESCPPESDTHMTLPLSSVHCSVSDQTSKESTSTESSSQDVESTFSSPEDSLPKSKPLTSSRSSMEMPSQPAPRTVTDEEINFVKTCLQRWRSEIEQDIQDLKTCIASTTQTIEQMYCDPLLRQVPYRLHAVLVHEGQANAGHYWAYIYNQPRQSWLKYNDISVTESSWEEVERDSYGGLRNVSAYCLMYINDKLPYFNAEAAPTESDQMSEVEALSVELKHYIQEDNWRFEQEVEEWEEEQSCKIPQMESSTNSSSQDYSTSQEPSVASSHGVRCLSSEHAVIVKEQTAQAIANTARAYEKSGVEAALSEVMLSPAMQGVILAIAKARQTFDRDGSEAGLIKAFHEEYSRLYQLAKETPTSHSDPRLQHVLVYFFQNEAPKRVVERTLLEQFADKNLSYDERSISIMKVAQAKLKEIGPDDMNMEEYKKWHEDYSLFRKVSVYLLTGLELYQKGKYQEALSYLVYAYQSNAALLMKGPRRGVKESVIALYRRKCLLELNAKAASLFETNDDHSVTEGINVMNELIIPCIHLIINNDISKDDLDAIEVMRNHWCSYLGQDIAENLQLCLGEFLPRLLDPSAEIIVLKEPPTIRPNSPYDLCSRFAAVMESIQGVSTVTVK
Method in brief: as §1

Measured: log2 ratio of Biotin-Ahx-Ub-VS probe labelling

O=C(CCl)N1CCC(S(=O)(=O)c2ccc(F)cc2)CC1
inactive: USP19 -0.376 | USP22 0.191 | USP24 -0.346 | USP25 -0.444 | USP28 -0.572
